One assay is described as follows: compound effects on differentiated 3T3-L1 adipocyte viability – cell-based, 3T3-L1 adipocytes, calcein-AM fluorescence, 48 h, basal, profiling panel (AID 1163). Particulars: 3T3-L1 adipocytes viability, higher = more signal.
Take `CC(CO)N1C(=O)[C@@H]2C3C(=O)OCCC/C=C\[C@H]3OC23C=CCN(Cn2nnc4ccccc42)C(=O)[C@@H]13` (stereo partly drawn): the z-score is -0.126.

As to `COC(=O)[C@@]1(Cc2ccc(OC)cc2)[C@H]2c3cc(C(=O)N(C)C)n(CCc4c[nH]c5ccc(O)cc45)c3C[C@H]2CN1C(=O)c1ccccc1`, the z-score was -0.737.

Take `O=c1cccc(-c2cccc(Cl)c2)o1`: the z-score was -0.164.

As for `O=C1O[C@H](c2ccccc2)[C@H](c2ccccc2)N2[C@H]1[C@@H](C(=O)O)[C@]1(C(=O)Nc3ccccc31)[C@H]2c1ccc(O)cc1`, the z-score is -0.268.

Regarding `COCCOC(=O)N1C(=O)[C@@]2(c3ccccc31)[C@H](C(=O)N1CCN(c3ncccn3)CC1)[C@H]1C(=O)O[C@H](c3ccccc3)[C@H](c3ccccc3)N1[C@@H]2c1ccc(OCCO)cc1`, the z-score was -0.069.

Regarding `CCOC(=O)C1=C[C@@H](c2ccccc2)N(S(=O)(=O)c2ccc(C)cc2)[C@H]1c1cccc(Cl)c1`, the z-score is 0.452.

With `O=C1c2ccccc2[C@](Cc2ccccc2I)(C(=O)NCCN2CCOCC2)[C@H](c2ccc(CO)cc2)N1Cc1ccccc1`, the z-score is 0.193.

Consider `O=C(O)[C@H]1C[C@H]2C(=O)N3CCC[C@H]3C(=O)N2[C@H]1c1cccc(OCCO)c1`, for which the z-score is -0.156.

A short description of the next assay: compound effects on hepatocellular carcinoma cell viability – HepG2, calcein-AM fluorescence, 48 h, basal, profiling panel (AID 1164). The settings on record: higher = more signal.
Consider `O=C1C[C@]2(c3ccc([N+](=O)[O-])cc3)C(=O)N(Cc3ccccc3)c3cc(CO)ccc3[C@H]2N1CC12CC3CC(CC(C3)C1)C2`, for which the z-score was 1.51.

In the case of `Cc1c(NC(=O)/C(C#N)=C/C=C/c2ccc(N(C)C)cc2)c(=O)n(-c2ccccc2)n1C`, the z-score is 0.175.

For `COCCOC(=O)N1C(=O)[C@@]2(c3ccccc31)[C@H](c1ccc(OCCO)cc1)N1[C@H](c3ccccc3)[C@H](c3ccccc3)OC(=O)[C@H]1[C@@H]2C(=O)Nc1nc2ccccc2s1`, the z-score is -1.18.

Take `COCCCNC(=O)[C@@]1(Sc2ccc(C)cc2)CC(=O)N(Cc2cc(C(F)(F)F)cc(C(F)(F)F)c2)[C@@H]1c1ccc(CO)cc1`: the z-score was 0.584.

`CCCC[C@@H]1C[C@H]1[C@@H](NC(=O)c1ccccc1)c1ccc(Cl)cc1`: the z-score is -1.17.

As to `CC(C)C(CO)N1C(=O)[C@]2(C)C3C(=O)OCCC/C=C\[C@H]3OC23C=CCN(c2ccc(Cl)cc2)C(=O)[C@@H]13` (stereo partly drawn), the z-score was 1.08.

Regarding `COC(=O)[C@@]1(Cc2ccc(OC)cc2)[C@H]2c3cc(C(=O)N4CCCC4)n(CCc4cc5ccccc5[nH]4)c3C[C@H]2CN1C(=O)c1ccccc1`, the z-score is 0.471.

Consider `CCCC[C@@H]1C[C@H]1[C@@H](NC(=O)c1cccnc1)c1ccc(-c2ccccc2)cc1`, for which the z-score is -0.886.

With `[N-]=[N+]=Nc1ccccc1[C@@H]1OC(c2ccc(OCCCO)cc2)=N[C@]1(CCS(=O)(=O)c1ccccc1)C(=O)NCCN1CCOCC1`, the z-score was -0.229.

Turning to `C[C@@H](OCc1ccccc1)C1NC(=O)[C@@]23C(=O)N[C@@H](Cc4ccccc4)C2[C@H](C)[C@@]2(C)O[C@H]2C3/C=C/C/C=C\CNC(=O)CNC1=O` (stereo partly drawn), the z-score is -0.762.

As to `C=C(CCCC)/C(=C/C[C@@H](OC(=O)c1ccncc1)c1cccc(OCCO)c1)c1cnc2ccccc2c1`, the z-score was -0.681.

Consider `CC(=O)n1cc(C(O)C2C=CC3C(=O)N(c4ccccc4)C(=O)C3N2Nc2ccccc2)c2ccccc21` (stereo not drawn), for which the z-score was 0.374.

With `C=CCN1C(=O)[C@]2(CC=C)N=C(c3ccc(OCCCO)cc3)O[C@@H]2c2ccccc21`, the z-score was -1.82.

Consider `CCOC(=O)C[C@H]1[C@H](OC(=O)Cc2ccc3c(c2)OCO3)[C@@H](NC(=O)C2CCCCC2)c2cc(OCCCO)ccc2N1C(=O)c1ccc2ccccc2n1`, for which the z-score was 0.726.

For the compound `O=C1O[C@@H](c2ccccc2)[C@@H](c2ccccc2)N2[C@@H](c3ccccc3OCCO)[C@]3(C(=O)Nc4ccc(C#CC5=CCCCC5)cc43)[C@@H](C(=O)NC[C@H](O)c3ccccc3)[C@H]12`, the z-score was -3.07.

Turning to `O=C1OCC=C[C@H]2OC34C=CCN(Cn5nnc6ccccc65)C(=O)[C@H]3N(CCCCCCO)C(=O)[C@@H]4[C@@H]12` (stereo partly drawn), the z-score is 0.226.

With `COCCCNC(=O)[C@]1(Cc2ccccc2N=[N+]=[N-])N=C(c2ccc(OCCCO)cc2)O[C@@H]1c1ccccc1N=[N+]=[N-]`, the z-score is -3.44.

As for `CC(C)c1ccc(NN2C(C(O)c3ccco3)C=CC3C(=O)N(c4ccccc4)C(=O)C32)cc1` (stereo not drawn), the z-score is 0.842.

For the compound `Cc1ccc(S[C@]2(C(=O)NCC(C)C)CC(=O)N(Cc3ccccc3Cl)[C@@H]2c2ccc(CO)cc2I)cc1`, the z-score is -0.752.

With `C=CCC(OC(C)=O)[C@@H]1[C@@H](N(Cc2ccc(-c3ccccc3)cc2)C(=O)c2cccc3ccccc23)c2cc(OCCCO)ccc2N1C(=O)Cc1ccc2ccccc2c1` (stereo partly drawn), the z-score is -0.0632.

On to `CC=CC(O)C1C=CC2C(=O)N(C)C(=O)C2N1Nc1ccc([N+](=O)[O-])cc1[N+](=O)[O-]` (stereo not drawn), for which the z-score is 0.275.

`CC(C)(C)OC(=O)CC[C@]1(C(=O)NCCN2CCOCC2)N=C(c2ccc(OCCCO)cc2)O[C@H]1c1ccccc1`: the z-score was 0.549.

`CCCCC(=C=CC[C@@H](O)c1ccc(OCCO)cc1)C[C@@H](O)COCc1ccccc1`: the z-score is 2.15.

As to `COC(=O)[C@H](Cc1ccccc1)N1CC(/C=C/C2CC2)=C[C@@H]1[C@@H](O)Cc1ccccc1`, the z-score was 0.942.

Consider `COCCOC(=O)N1C(=O)[C@@]2(c3cc(C#CCC(C(=O)OC)C(=O)OC)ccc31)[C@H](c1ccc(OCCO)cc1)N1[C@H](c3ccccc3)[C@H](c3ccccc3)OC(=O)[C@H]1[C@@H]2C(=O)N1CCN(c2ncccn2)CC1`, for which the z-score is -0.709.

For the compound `CN(C)C(=O)[C@]1(CCC(=O)OC(C)(C)C)N=C(c2ccc(OCCCO)cc2)O[C@@H]1c1ccccc1`, the z-score was 0.41.

With `COCCOC(=O)N1C(=O)[C@@]2(c3cc(C#CC4(O)CCCCCC4)ccc31)[C@H](C(N)=O)[C@H]1C(=O)O[C@H](c3ccccc3)[C@H](c3ccccc3)N1[C@@H]2c1ccccc1OCCO`, the z-score was -4.88.

As for `CC(CO)N1C(=O)[C@@H]2C3C(=O)OCCC/C=C\[C@H]3OC23C=CCN(Cn2nnc4ccccc42)C(=O)[C@@H]13` (stereo partly drawn), the z-score is 0.789.

Turning to `COC(=O)[C@@]1(Cc2ccc(OC)cc2)[C@H]2c3cc(C(=O)N(C)C)n(CCc4c[nH]c5ccc(O)cc45)c3C[C@H]2CN1C(=O)c1ccccc1`, the z-score was 0.197.

For `O=c1cccc(-c2cccc(Cl)c2)o1`, the z-score was -0.0227.

`O=C1O[C@H](c2ccccc2)[C@H](c2ccccc2)N2[C@H]1[C@@H](C(=O)O)[C@]1(C(=O)Nc3ccccc31)[C@H]2c1ccc(O)cc1`: the z-score is -0.733.

For the compound `COCCOC(=O)N1C(=O)[C@@]2(c3ccccc31)[C@H](C(=O)N1CCN(c3ncccn3)CC1)[C@H]1C(=O)O[C@H](c3ccccc3)[C@H](c3ccccc3)N1[C@@H]2c1ccc(OCCO)cc1`, the z-score was 1.39.

As for `CCOC(=O)C1=C[C@@H](c2ccccc2)N(S(=O)(=O)c2ccc(C)cc2)[C@H]1c1cccc(Cl)c1`, the z-score was -1.71.

For `O=C1c2ccccc2[C@](Cc2ccccc2I)(C(=O)NCCN2CCOCC2)[C@H](c2ccc(CO)cc2)N1Cc1ccccc1`, the z-score is 1.14.

As for `O=C(O)[C@H]1C[C@H]2C(=O)N3CCC[C@H]3C(=O)N2[C@H]1c1cccc(OCCO)c1`, the z-score is 0.601.

The record behind these values is PubChem BioAssay.
Note: test concentration not given here.
